The list is not random: actives were taken first. Their share in the collection is about 1.7%.
GLP1R ag = activates the human GLP-1 receptor; HEK293 GLP-1R CRE-luciferase, luminescence, 4-6 h; cells express a hypersensitive GLP-1R form; AID 624172; Potency, µM (series often up to 45.6 µM), actives largely listed as activators; hit rate 0.007% among 380,000
Target sequence (P43220 whole entry, looked up): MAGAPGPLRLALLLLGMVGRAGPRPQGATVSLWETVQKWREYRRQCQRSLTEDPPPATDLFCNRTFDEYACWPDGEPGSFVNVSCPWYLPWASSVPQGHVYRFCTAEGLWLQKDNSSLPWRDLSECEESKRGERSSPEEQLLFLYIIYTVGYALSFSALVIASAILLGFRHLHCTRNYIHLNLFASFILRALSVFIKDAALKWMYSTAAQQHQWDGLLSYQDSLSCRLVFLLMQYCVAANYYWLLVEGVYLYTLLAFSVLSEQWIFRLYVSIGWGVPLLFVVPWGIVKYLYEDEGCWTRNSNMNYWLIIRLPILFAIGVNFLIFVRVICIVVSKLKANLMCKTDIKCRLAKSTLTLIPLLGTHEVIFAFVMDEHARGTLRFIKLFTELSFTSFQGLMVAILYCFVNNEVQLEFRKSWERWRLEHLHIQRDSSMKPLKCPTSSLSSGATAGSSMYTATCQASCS
PTHR1 ag = agonists of human PTHR1 parathyroid hormone receptor; HEK293 GP2 PTHR1 cells, GloSensor cAMP luminescence, 1 h; Potency, µM (series often up to 115 µM), actives largely listed as activators; hit rate 0.075% among 410,000; note: nearly all actives have a fitted effect of over 55% in size
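HEK-293-derived GP2 cells expressing PTHR1 and a GloSensor cAMP reporter, 3,000/well, plated overnight, given luciferin plus IBMX (each 0.5 mM as added) for 1 h at 37 °C, then compound for 1 h at 37 °C. Luminescence was read after 15 min at room temperature.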
GLP1R cytotox = cytotoxicity in counter-screen for GLP-1R inverse agonists | HEK293 cAMP-luciferase reporter cells, luminescence, 24 h | Potency, µM (titrated, usually from 38.3 µM), actives largely listed as inhibitors | hit rate 0.13% among 410,000;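 note: loss of luciferase light is scored as toxicity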
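Cells in DMEM/10% Nu serum/1% pen-strep, 1536-well format. Pre-incubated 12 h, dosed with 23 nL compound, incubated a further 24 h. Luciferase detection, 12 min at room temp, luminescence.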
GLP-1R inv ag = GLP-1 receptor (human) inverse agonism; HEK293 GLP-1R CRE-luciferase, luminescence, 24 h; GLP-1R form is constitutively active; Potency, µM (titrated, usually from 38.3 µM), most hits filed as inhibitors; hit rate 1.6% among 410,000; note: nearly all actives have a fitted effect of over 55% in size
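GLP-1R inverse agonism mode: basal reporter luminescence in engineered HEK293 cells measured after one day of compound exposure at 37 deg C, with a 12 min room-temperature detection step.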
Of the large screens only hits and unclear results are named; the others gave an inactive call. Calls come from the whole dose curve; as a rule, active = well fitted curve in the direction sought with a large enough effect; inconclusive = small, poorly fitted or top-dose-only effect, or another doubt; inactive = no such curve, though single readings can be large; an effect the other way counts as inactive or inconclusive.

c1csc(-c2nc3c4ccccc4c4ccccc4c3[nH]2)c1	GLP-1R inv ag 5.01µM
COc1ccc(-c2cccc(C3CC=CC4C3C(=O)N(Cc3ccccc3)C4c3ccc(C(F)(F)F)cc3)c2)cc1 (configuration not stated)	GLP-1R inv ag inconclusive
Cc1oc2ccc(O)c(CN3CCN(Cc4ccccc4)CC3)c2c1C(=O)Nc1ccccc1	GLP-1R inv ag inconclusive (no result: GLP1R ag)
O=C(NCCc1ccc(Cl)cc1)Nc1ccc(F)cc1	PTHR1 ag inconclusive, GLP-1R inv ag inconclusive
Cc1ccc(Cn2c(C)c(CNC(C)c3ccccc3)c(C(=O)O)c2C)cc1 (configuration not stated)	none (no result: GLP1R ag)
CCOc1ccc(C(=O)NNC(=O)CCNC(=O)c2ccco2)cc1OC	none
CC1CCc2nc3ccccc3c(C(=O)OCC(=O)N3CCc4ccccc43)c2C1 (configuration not stated)	none
Cc1n[nH]c(C)c1S(=O)(=O)N(CC(=O)Nc1ccc(C(F)(F)F)cc1)c1ccc(C(C)C)cc1	GLP-1R inv ag 10µM (no result: GLP1R ag)
Cc1nc2c(sc(=S)n2Cc2ccco2)c(=O)n1CC(=O)Nc1ccccc1F	GLP-1R inv ag inconclusive
OC(CN1CCCCC1)c1cc(-c2ccccc2)on1 (configuration not stated)	none (no result: PTHR1 ag, GLP1R cytotox, GLP-1R inv ag)
CS(=O)(=O)c1ccc([C@H](O)[C@H](CF)NC(=O)C(Cl)Cl)cc1	none (no result: PTHR1 ag, GLP1R cytotox, GLP-1R inv ag)
COc1ccccc1NS(=O)(=O)c1ccc(C)c(C(=O)NC2CCN(Cc3ccccc3)CC2)c1	GLP-1R inv ag 11µM
CC12CCC(C(=O)NNc3ccc([N+](=O)[O-])cc3)(CC1=O)C2(C)C (configuration not stated)	GLP-1R inv ag 8.9µM
Cc1cc(C)n(-c2nc3ccccc3nc2N2CCCCCC2)n1	PTHR1 ag inconclusive, GLP-1R inv ag 6.3µM
Cc1ccc(C)c(NC(=O)CSc2nccn2-c2cccc(C)c2C)c1	GLP-1R inv ag 13µM (no result: GLP1R ag)
Cc1ccc2c(c1)c1c(n2CC(O)CNC(C)(C)C)CCCC1 (configuration not stated)	GLP-1R inv ag 10µM
CC(C)(C)OC(=O)N(CCc1ccccc1)Cc1cccc(OCc2cccc(NC(=O)c3ccccc3)c2)c1	GLP-1R inv ag 10µM
Cc1ccc(NNC(=O)c2c(C)noc2C)cc1Cl	GLP-1R inv ag inconclusive
COc1ccc(N/N=C(/N=Nc2nc(C)cc(=O)[nH]2)c2ccccc2)cc1	GLP1R cytotox 3.98µM, GLP-1R inv ag inconclusive
C/C(=N\Nc1nc2ccccc2s1)c1ccc(Br)s1	GLP1R cytotox inconclusive, GLP-1R inv ag 10µM
N#C/C(=C\c1ccc(OCc2ccc(C(=O)O)cc2)cc1)C(=O)N1CCOCC1	GLP-1R inv ag 1µM
Cc1ccc(Cn2c(=O)c3ccccc3n3c(-c4cccc(O)c4)nnc23)cc1	none (no result: GLP1R ag)
COc1ccc(-c2oc3c(OC)c(OC)c(OC)c(O)c3c(=O)c2OC)cc1OC	GLP-1R inv ag 2.8µM
COCCCNC(=S)N1CCC(C(=O)c2ccc(Cl)cc2)CC1	GLP-1R inv ag 5.62µM
COc1ccc(-c2[nH]ncc2CN(C)CCCN2CCOCC2)cc1F	none
CC(=O)c1ccc(NC(=O)CCc2c(C)nc3c(c2C)c(=O)n(C)c(=O)n3C)cc1	none
CSCCC(c1nc2ccccc2[nH]1)n1c(=O)c(-c2cc3ccccc3[nH]2)nc2ccccc21 (configuration not stated)	GLP-1R inv ag inconclusive (no result: GLP1R ag)
CN(Cc1ccc(C(C)(C)C)cc1)c1cccc2ccccc12	none (no result: PTHR1 ag, GLP1R cytotox, GLP-1R inv ag)
CCOC(=O)c1ccc(NC(=O)CCNS(=O)(=O)c2cc(Br)cnc2N)cc1	GLP-1R inv ag inconclusive
CC(C)(C)c1ccc(-n2ncc3c2CCCC3NC(=O)c2ccco2)cc1 (configuration not stated)	GLP-1R inv ag 10µM
Brc1ccc(/C=N/Nc2ccccc2)cc1	PTHR1 ag inconclusive, GLP-1R inv ag 4.5µM
CCCN1Cc2cccc(C(=O)Nc3cc(Cl)ccc3C)c2C1=O	none (no result: GLP1R ag)
CC(=O)Nc1cccc(C(=O)NC2CCCc3c2cnn3-c2ccc(C(C)(C)C)cc2)c1 (configuration not stated)	GLP-1R inv ag inconclusive
O=C(c1ccc(CS(=O)Cc2ccc(Cl)cc2)o1)N1CCN(c2cccc(Cl)c2)CC1 (configuration not stated)	GLP-1R inv ag inconclusive
Cc1ccc(NC(=S)NC(NC(=O)c2ccccc2C)C(Cl)(Cl)Cl)c(C)c1 (configuration not stated)	GLP1R cytotox inconclusive, GLP-1R inv ag 5.62µM
Cc1ccc(NS(=O)(=O)c2cccc(C(=O)NCC(c3ccc(F)cc3)N3CCOCC3)c2)cc1 (configuration not stated)	GLP-1R inv ag 10µM
O=C(c1ccccc1)N1N=C(c2ccc(F)cc2)CC1c1ccc(F)cc1 (configuration not stated)	GLP-1R inv ag 10µM
Cc1ccc(NC(=O)Cn2c(=O)oc3cc(S(=O)(=O)N4CCCCC4)ccc32)c(Cl)c1	none (no result: GLP1R ag)
COc1ccccc1-c1noc(-c2ccc(N3CCN(c4ccccc4)CC3)c([N+](=O)[O-])c2)n1	none (no result: GLP1R ag)
COc1ccc(-n2nc(C(=O)N3CCCC(C)C3)c3c4ccccc4n(C)c3c2=O)cc1 (configuration not stated)	none (no result: GLP1R ag)
